Screening data as filed in PubChem.
Most compounds without a hit are left out; they make up all but 19% or so of the library.
HT1080 IDH1KD tx: toxicity to HT-1080 IDH1 knockdown cells (counter line); 360,000 tested, 2% active; Potency, µM (doses to about 46.1 µM), inactives show top-dose activity, negative = toxicity, actives largely listed as cytotoxic; AID 686971; HT-1080 IDH1 knockdown viability, ATP luminescence, 48 h;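 further: potency means the concentration at half of the fitted maximal effect; 0% = DMSO wells and -100% = cell-free medium wells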
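Using the IDH1-knockdown HT-1080 line run in the same batch and compound series as the NT line, viability after 48 h at 37 °C was determined by CellTiter-Glo luminescence and expressed as % activity.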
TDP1 cell noCPT: qHTS for Inhibitors of human tyrosyl-DNA phosphodiesterase 1 (TDP1): qHTS in cells in absence of CPT; DT40 Tdp1-/- hTDP1 cells, no CPT, ATP luminescence, 48 h; Potency, µM (titrated, usually from 46.2 µM), without a hit: top-dose activity change, negative = growth inhibition, hits mostly inhibitors; 420,000 tested, 15% active; further: potency means the concentration at half of the fitted maximal effect; nearly all actives have a fitted effect of over 55% in size
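Growth of hTDP1-complemented DT40 Tdp1-knockout cells is measured by ATP luminescence after at least 48 hr compound exposure at 37 °C, with DMSO substituting for the 20 nM CPT used in the parallel screen.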
TDP1 cell CPT: DT40-hTDP1 cell growth loss with CPT. 420,000 tested, 12% active. AID 686979. Potency, µM (titrated, usually from 46.2 µM), for inactives: top-dose activity change, negative = growth inhibition, most hits filed as inhibitors. chicken DT40 Tdp1-/-;hTDP1 cells + 20 nM CPT, ATP luminescence, 48 h; further: potency means the concentration at half of the fitted maximal effect; nearly all actives have a fitted effect of over 55% in size
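Chicken DT40 Tdp1-/- cells complemented with human TDP1, 400 cells/well, exposed to compounds plus 20 nM camptothecin for at least 48 h at 37 C; viability read as ATP content by CellTiter-Glo luminescence.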
HT1080NT lethal: kills 2HG-producing HT-1080-NT fibrosarcoma cells | HT-1080-NT fibrosarcoma viability, CellTiter-Glo ATP luminescence, 48 h | Potency, µM (highest dose often 46.1 µM), without a hit: at the top dose activity, negative = less viability, actives largely listed as cytotoxic | 360,000 tested, 1.6% active;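 further: NT is the 2HG producing partner of a matched IDH1 knockdown line; potency means the concentration at half of the fitted maximal effect; 0% = DMSO-treated cells and -100% = media-only wells without cells; nearly all actives have a fitted effect of over 55% in size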
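Toxicity toward the 2HG-producing NT line was scored as %Activity, normalised to DMSO and no-cell wells, from CellTiter-Glo luminescence after 48 hours' treatment.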
uPA surface inh: inhibitors of cell surface uPA generation; cell surface uPA generation assay, qHTS; Potency, µM (highest dose often 38.3 µM), for the others: top-dose activity change, negative = inhibition, hits mostly inhibitors; 330,000 tested, 0.31% active; AID 540303; active means well fitted inhibition curve with a large enough effect; inconclusive means small, poorly fitted or top-dose-only effect; inactive means no such curve, though single readings can be large or run the other way; tested in mouse RAW 264.7 cells; further: potency means the concentration at half of the fitted maximal effect; nearly all actives have a fitted effect of over 55% in size
IL1B secr inh: blocks inflammasome-driven IL-1 beta release; AID 743279; 360,000 tested, 4.7% active; THP-1 LPS/ATP IL-1B secretion, AlphaLISA, 16 h; hits give low values; activity change, % at 57.5 µM; in the data active means activity change below about -50%; inconclusive means mostly about -30% to -49%
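THP-1 cells pretreated 1 hr with compounds (up to 57.5 uM final), then stimulated with LPS (250 ng/mL final) plus ATP (1.25 mM final); secreted IL-1B measured by AlphaLISA after 16 hr, decreased signal indicating inhibition.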
The depositor's hits bear a star; ? = inconclusive; nt = no result given. Unless noted, the call rests on the fitted dose curve; in most records, active means well fitted curve in the direction sought with a large enough effect; inconclusive means small, poorly fitted or top-dose-only effect, or another doubt; inactive means no such curve, though single readings can be large; an effect the other way counts as inactive or inconclusive. Unless noted, on the % scale 0 is the no-effect control and ±100 the full control effect.

SMILES | HT1080 IDH1KD tx | TDP1 cell noCPT | TDP1 cell CPT | HT1080NT lethal | uPA surface inh | IL1B secr inh
c1ccc(C2(N3CCCC3)CCCCC2)cc1 | nt | 18.8µM* | ? | nt | nt | nt
C[C@]12CCC3C(CC[C@]4(O)CC(O)CC[C@@]34C=O)[C@]1(O)CCC2C1=CC(=O)OC1 (stereo not given in full) | nt | -20.9% | 10.2% | nt | nt | nt
Brc1cccc(CNCCc2ccc3c(c2)OCO3)c1 | -11.5% | ? | ? | -15.0% | -11.5% | -10.1
C[C@@H]1CNC(=O)c2c(C(=O)Nc3cccc(Cl)c3)ncn21 | -20.3% | 20.6µM* | 20.6µM* | -19.5% | nt | ?
O=C(Nc1ccc(Br)cc1)c1nn(C23CC4CC(CC(C4)C2)C3)cc1Br | 8.4% | 14.6µM* | ? | 4.1% | 7.5% | 19.7
CCN(CC)CCO[C@H]1CC[C@@]2(C)C(=CC[C@@H]3[C@@H]2CC[C@]2(C)C(=O)CC[C@@H]32)C1 | nt | 2.66µM* | 23.7µM* | nt | nt | nt
CN1C(=O)/C(=C/C=C/c2ccco2)C(=O)NC1=S | 4.0% | ? | ? | 5.1% | -0.9% | 0.0
Cc1ncoc1C(=O)NCC1=C(c2ccc3ccccc3c2)C[C@@H]2CC[C@H]1N2Cc1ccco1 | 2.1% | ? | ? | -18.2% | nt | -11.3
COCCO[C@H]1CC[C@@]2(C)C(=CCC3C2CC[C@@]2(C)C3CC[C@]2(C)O)C1 (stereo not given in full) | -4.4% | 11.6µM* | ? | -7.0% | 0.0% | -71.6*
CSc1ccccc1C(=O)C1CCCN(Cc2ccncc2)C1 (stereo not given) | 8.4% | -14.2% | -21.2% | 0.3% | 0.7% | 22.2
CCOC(=O)c1c(C)[nH]c(C)c1S(=O)(=O)NCC(=O)N1CCN(c2cc(Cl)ccc2C)CC1 | nt | 18.4µM* | 23.1µM* | nt | nt | nt
COC(=O)C1=C(c2ccc(OC)c(OC)c2)C[C@@H]2CC[C@H]1N2C(=O)NCc1cc(C)oc1C(F)(F)F | 11.3% | -22.9% | -7.9% | 8.5% | -2.2% | 8.3
CCCCN1CC(COCc2ccccc2)Oc2cccc(Oc3ccc(C(C)C)cc3)c2S1(=O)=O (stereo not given) | 0.1% | 5.17µM* | 10.3µM* | -0.8% | 2.7% | 26.9
NCc1cccnc1 | nt | -11.1% | 12.3% | nt | nt | nt
CC1O[C@@H](OC2CC[C@@]3(C=O)C4CC[C@]5(C)C(C6=CC(=O)OC6)CC[C@@]5(O)C4CC[C@]3(O)C2)C(O)C(O)C1O (stereo not given in full) | nt | 0.581µM* | 0.461µM* | nt | nt | nt
O=C(Oc1ccccc1)N1CCC2(CC1)CCN(C(c1ccccc1)c1ccccc1)CC2 | nt | -10.4% | -3.0% | nt | nt | nt
COc1ccc(NC(=O)c2cn(CCC#N)nc2-c2ccc(OC)c(OC)c2)cc1 | 7.3% | 16.7% | -16.8% | 2.8% | 10.7% | 7.4
COc1cc2[nH]c(=O)n(-c3ccc(C)cc3)c(=O)c2cc1OC | 21.7% | -1.5% | -14.2% | 14.1% | -1.0% | -4.9
COc1cc2[nH]c(C(=O)N3CCC4(CC3)OCCO4)cc2c(OC)c1OC | -2.5% | 25.8% | -5.5% | -0.1% | 3.9% | 0.0
Clc1ccc(-c2nc3ccc(Cl)cn3c2CN2CCOCC2)cc1 | -6.1% | 23.1µM* | ? | -6.2% | 6.1% | -18.0
COc1ccc(F)cc1C(=O)C1CCCN(Cc2ccc(O)cc2)C1 (stereo not given) | -16.5% | -28.5% | -2.8% | -18.6% | -0.4% | -6.0
O=C(c1c[nH]c(C(=O)C(Cl)(Cl)Cl)c1)c1ccccc1Cl | 16.4% | ? | ? | 19.5% | 2.8% | -17.0
CN1CCN(c2c(F)cc([N+](=O)[O-])c(N)c2Br)CC1 | -18.8% | ? | 7.9% | -2.8% | 1.6% | ?
COc1ccccc1CCNC(=O)CCC(=O)N1CC2C[C@@H](C1)Cn1c2cccc1=O | -1.4% | -7.5% | -6.3% | 2.9% | 2.3% | -13.4
O=C(Cc1ccccc1)N1CCN(Cc2cccnc2)CC1 | -22.8% | -5.0% | -5.9% | 16.2% | 2.5% | 1.7
SMILES | HT1080 IDH1KD tx | TDP1 cell noCPT | TDP1 cell CPT | HT1080NT lethal | uPA surface inh | IL1B secr inh
COC(=O)C1=C(c2ccc(OCc3ccccc3)cc2)C[C@@H]2CC[C@H]1N2C(=O)NCc1ccc(OC)cc1 | -29.1% | 6.51µM* | 7.31µM* | -11.5% | nt | 0.0
O=[N+]([O-])c1ccc(Cl)c([N+](=O)[O-])c1 | 18.4µM* | 4.61µM* | 3.66µM* | 5.17µM* | 1.26µM* | -110.1*
COc1ccc2c(c1OC)CN1CCc3cc4c(cc3C1C2)OCO4 (stereo not given) | -11.0% | ? | 20.6µM* | -17.3% | -3.5% | -9.3
COC(=O)c1ccccc1C(=O)OC | nt | -5.4% | 0.5% | nt | nt | nt
Cc1cccc(N2C(=O)NC(=O)/C(=C\c3cccn3-c3ccc(Cl)cc3)C2=O)c1 | ? | 20.6µM* | 10.3µM* | ? | -8.0% | -89.8*
O=C(Cn1ncc2c3ccccc3n(Cc3ccc(F)cc3)c2c1=O)N1CCC2(CC1)OCCO2 | -11.6% | 3.26µM* | 3.26µM* | -19.2% | -6.3% | -12.5
C[C@@H](Cc1cccc(C(F)(F)F)c1)NCCCc1ccccc1 | nt | 13.3µM* | 13.3µM* | nt | nt | nt
COC(=O)C1=C(c2cccc(OCc3ccccc3)c2)C[C@@H]2CC[C@H]1N2C(=O)NCc1cc(C)oc1C(F)(F)F | -0.5% | ? | 23.1µM* | -1.1% | -27.6% | -14.0
Cn1cccc1/C=C1\C(=O)NC(=O)N(Cc2ccco2)C1=O | -8.8% | ? | 9.2µM* | -10.8% | ? | 79.1
CCCCCl | nt | -2.1% | -18.7% | nt | nt | nt
N#Cc1cccc(NC(=O)N2CC3(CCN(C(=O)Oc4ccccc4)CC3)C2)c1 | nt | ? | -3.6% | nt | nt | nt
Clc1ccc(-c2nc3ccc(Cl)cn3c2CN2CCCCC2)cc1 | 12.0% | 16.4µM* | ? | 15.8% | 4.2% | -20.0
CCC1=Nc2cc(C(=O)N3CCC4(CC3)OCCO4)ccc2Sc2ccccc21 | -2.6% | ? | ? | -6.5% | 3.4% | 4.3
CCN(C(=O)COC(=O)c1cn(C)c2ccccc12)c1ccc(F)cc1 | 6.0% | -28.5% | -4.3% | 10.5% | 4.5% | -29.6
Cc1cccc(NC(=O)c2ncn3c2C(=O)NC[C@@H]3C)c1 | 11.8% | ? | -4.3% | -3.5% | nt | -17.6
Cc1cc(N2CCOCC2)ccc1/C=C1\C(=O)NC(=O)N(c2ccccc2)C1=O | 13.2% | ? | -30.8% | 1.7% | 0.6% | -6.2
O=C(NC(O)C(Cl)(Cl)Cl)NC(O)C(Cl)(Cl)Cl (stereo not given) | nt | -16.8% | 7.4% | nt | nt | nt
CC(=O)O[C@@H]1CN2CCC1CC2 | nt | -6.2% | -4.2% | nt | nt | nt
